# Screening results: PubChem BioAssay, several laboratories
# AddAB inh: growth inhibition of E. coli expressing H. pylori AddAB, primary screen, AddAB inhibitor project, absorbance; inhibition, % at 11.9 µM; 0.29% of 330,000 active; in the data active = inhibition above about 12%;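 note: 0% = vehicle wells of infected cells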
# E coli growth-1: E. coli growth inhibition, primary screen, OD600; 0.21% of 330,000 active; OD600 absorbance (no concentration beside the values); Escherichia coli growth, 23 h; active compounds read low;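 active = OD600 absorbance below the run mean of sample wells minus 3.6 SD, in any replicate, cut at about 0.56 in these data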
# Tat transport: E. coli Tat export inhibitors, primary screen, MC4100, TorA-mCherry reporter, fluorescence, single point | inhibition, % at 10 µM | 0.036% of 340,000 active;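 active = mean replicate inhibition at least 50% and at least half of replicates individually reaching 50%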;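 note: exported cargo escapes ClpAP degradation while cytoplasmic cargo is degraded and loses fluorescence; 0% = median of neutral control wells and 100% = median of NaSCN control wells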
# E coli growth-2: E. coli V3065 growth inhibition, primary screen, counter-screen for AddAB inhibitor project, absorbance, OD600; 18 h; inhibition, % at 11.9 µM; 0.27% of 330,000 active; AID 449728, 2010;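 active = inhibition above the campaign's mean inhibition across all tested compounds plus 3 SD, cut at about 9.9% in these data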;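 note: uninfected addAB+ strain grown without phage in ampicillin broth; 0% = DMSO wells and 100% = ciprofloxacin 0.95 µg/ml wells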
# phage Ecoli inh: growth loss of phage-infected E. coli, primary screen, RecBCD inhibitor project, absorbance, with phage, HTS; inhibition, % at 11.9 µM; 0.26% of 360,000 active; in the data active = inhibition above about 11%
# AddAB confirm: growth loss of phage-infected E. coli expressing H. pylori AddAB, confirmation, AddAB inhibitor project, absorbance, E. coli V3065, T4 phage, triplicate | shares compounds with AddAB inh | OD; T4 phage with gene 2 nonsense mutations | inhibition, % at 11.9 µM | 64% of 880 active;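 active = mean inhibition above a set limit taken from the earlier primary screen, cut at about 13% in these data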;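 note: higher means less bacterial growth since AddAB block lets phage replicate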
# RecBCD counter: growth loss of RecBCD+ E. coli with mutant T4 phage, counter-screen for AddAB inhibitor project, absorbance, V66 E. coli; shares compounds with AddAB inh; 73% of 880 active; OD growth; inhibition, % at 11.9 µM;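 active = mean inhibition above the mean of solvent-only control wells plus 3 SD, cut at about 4% in these data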;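 note: optical density read after an 18 h incubation at 37 °C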
# Bact viability: bacterial viability inhibition counter-screen, confirmation, counter-screen for AddAB inhibitor project, absorbance; shares compounds with AddAB inh; absorbance (AddAB counterscreen); inhibition, % at 11.9 µM; 35% of 880 active; AID 488956, 2010; in the data active = inhibition above about 25%
# * marks the source's active call; other numbers are inactive results; . = not tested or not shown. A selection: hits, their analogues and other compounds. The true share with any hit is near 0.5%.
SMILES,AddAB inh,E coli growth-1,Tat transport,E coli growth-2,phage Ecoli inh,AddAB confirm,RecBCD counter,Bact viability
Cc1nc(C)c(C(=O)Nc2cccc(Cl)c2)o1,1,0.65,9,-2,2,.,.,.
Cc1c(Br)c([N+](=O)[O-])nn1C(C)C(=O)NCc1ccco1 (stereo not given),17*,0.64,8,6,2,17*,3,12
CC(=NNc1ccc([N+](=O)[O-])cc1)c1ccc(C#N)cc1,.,0.71,.,.,.,.,.,.
Oc1ccc(/C=N/N=C/c2ccc(O)c(O)c2)cc1O,34*,.,4,-3,0,-1,0,-2
O=C(N/N=C\c1c(O)ccc2ccccc12)c1ccc(O)cc1,6,.,3,-3,0,.,.,.
COc1cc(C=Nn2c(C)n[nH]c2=S)ccc1OCc1ccccc1,.,0.67,.,.,.,.,.,.
O=C(Nc1nnc(-c2ccco2)o1)c1cccc(Cl)c1,15*,0.69,-6,0,-4,0,-2,-4
O=C(COc1cccc2cccnc12)Nc1nccs1,-1,0.63,-5,-3,0,.,.,.
CCn1cc(C(=O)NCc2ccccc2OC)c(=O)c2ccc(C)nc21,-2,0.75,.,4,.,.,.,.
O=C(CON=Cc1ccccc1OC(F)F)NCc1ccco1,.,0.71,.,.,.,.,.,.
Cc1cc(C(C)(C)CC(C)(C)C)ccc1OCCOCC[N+](C)(C)Cc1ccccc1,-3,0.066*,33,3,3,.,.,.
COc1ccccc1C(=O)NNC(=S)NC(=O)c1cccs1,4,.,8,0,1,.,.,.
COc1ccc(OC)c(C=NNC(=O)CC(=O)NCCc2ccccc2)c1,.,0.67,.,.,.,.,.,.
CCCCCNC(=O)c1cn(CC)c2cc(N3CCN(C)CC3)c(F)cc2c1=O,92*,0.047*,4,90*,7,100*,12*,96*
O=[N+]([O-])c1ccc(/C=N/n2cnc3ccccc32)s1,15*,.,-25,9,7,98*,5.9*,20
Cc1ccc2nc(-c3ccc(O)cc3)c(Nc3ccc4c(c3)OCCO4)n2c1,17*,0.71,-1,14*,2,-2,-1,-4
CCOC(=O)c1cccc(C2=CC(=O)CC(c3ccc(OC)c(OC)c3)C2)c1 (stereo not given),.,0.71,.,.,.,.,.,.
Cc1nc2ccc(N)cc2c(=O)n1Cc1ccc(Cl)cc1,2,0.69,15,-1,4,.,.,.
CCC[C@@H](CN1CCC[C@H]1CN1C(N)=NC[C@H]1CC(C)C)N1C[C@@H]([C@H](C)CC)N(CCc2ccc(Cl)c(Cl)c2)C1=N,13*,0.078*,-1,16*,4,-9,2,-7
Cc1ccc(-c2c(NC(=O)c3ccco3)oc3ccccc3c2=O)cc1,93*,0.63,-3,39*,-1,-1,0,-2
Cc1nnc(SCC2=C(C(=O)O)N3C(=O)C(NC(=O)c4cccc(F)c4F)C3SC2)s1 (stereo not given),0,0.7,-2,0,3,.,.,.
CCCCOC(=O)C(C)Oc1ccc(=O)n(-c2ccccc2)n1 (stereo not given),21*,0.77,-3,5,2,4,1,-3
CCCCCCC(=O)O,4,0.69,3,1,1,.,.,.
CCOC(=O)N1CCN(c2cc(=O)n(-c3ccc(C)cc3)c(=O)[nH]2)CC1,97*,0.79,3,22*,2,-2,0,-3
Cc1ccc(S(=O)(=O)CC(=O)Nc2ncc([N+](=O)[O-])s2)cc1,0,0.64,4,-2,-1,.,.,.
SMILES,AddAB inh,E coli growth-1,Tat transport,E coli growth-2,phage Ecoli inh,AddAB confirm,RecBCD counter,Bact viability
COc1ccc(NC(=O)COc2ccc(C)nc2[N+](=O)[O-])cc1S(N)(=O)=O,15*,0.62,-5,12*,7,46*,7.8*,29*
O=C(O)c1cccc2c1C(=NO)c1ccccc1-2,.,0.65,.,.,.,.,.,.
COc1ccc(C(=O)N2CC3(CC(c4cccc(NC(=O)CC(c5ccccc5)c5ccccc5)c4)=NO3)CC2C(N)=O)cc1 (stereo not given),.,0.69,.,.,.,.,.,.
COCc1c(C(=O)NN=Cc2cccs2)nnn1-c1nonc1N,.,0.68,.,.,.,.,.,.
O=[N+]([O-])c1ccc(Sc2cccc[n+]2[O-])c2nonc12,.,0.086*,139*,.,60*,.,.,.
O=C(Nc1ccc2oc(-c3ccncc3)nc2c1)c1ccc([N+](=O)[O-])o1,18*,0.6,0,15*,3,89*,8.8*,24
C(C#CCCCCCCCCC[n+]1ccccc1)#CCCCCCCCCC[n+]1ccccc1,101*,0.064*,82*,102*,.,100*,100*,101*
CCn1ccc(C(=O)NC2C(=O)N3C(C(=O)O)=C(C)CSC23)n1 (stereo not given),1,0.72,-5,1,1,.,.,.
Cc1cc(Cl)ccc1NC(=S)NCc1ccccc1Cl,16*,0.65,4,6,1,15*,15*,14
O=Nc1ccc(O)c2ncccc12,12*,0.4*,5,12*,2,98*,3,17
O=C(C=Cc1ccccc1O)c1ccccc1O,.,0.57,-4,.,2,.,.,.
Fc1cccc(NC(=S)NCc2ccccc2Cl)c1,19*,0.62,-4,11*,9,33*,26*,33*
CCn1cc(C(=O)O)c(=O)c2cc(F)c(N3CCN(C(=S)NC(=O)c4ccccc4Cl)CC3)cc21,98*,0.075*,-1,84*,10,102*,100*,102*
CCOC(=O)CC1C(C(=O)OCC)ON2OC(C(=O)OC)C(C(=O)OCC)C12 (stereo not given),46*,0.67,-4,21*,1,-3,1,-2
CCN1/C(=C/C=C/c2oc3ccc(-c4ccccc4)cc3[n+]2CC)Oc2ccc(-c3ccccc3)cc21,12*,0.74,-15,12*,9,8,5.6*,6
CCn1cc(C(=O)O)c(=O)c2cc(F)c(N3CCNCC3)cc21,99*,.,94*,99*,.,103*,102*,103*
Cc1ccc(S(=O)(=O)NC(C(=O)N2CCC(C(=O)NCC(=O)O)CC2)C(C)C)cc1 (stereo not given),.,0.65,.,.,.,.,.,.
O=C(COC(=O)Cc1n[nH]c(=O)c2ccccc12)Nc1c(Cl)cccc1C(F)(F)F,56*,0.61,-3,27*,7,-1,0,-2
O=[N+]([O-])c1cnc(Sc2ccncn2)s1,81*,0.43*,-13,12*,10,98*,8.7*,35*
CC(C)N1C(=O)C2C(c3ccccc3O)NC(C)(C(=O)O)C2C1=O (stereo not given),15*,0.74,13,3,1,0,1,-2
CCn1cc(C(=O)NCCc2ccc(Cl)cc2)c(=O)c2ccc(C)nc21,.,0.6,-14,.,1,.,.,.
O=c1[nH]cc(O)c(=O)[nH]1,4,0.75,9,-1,3,.,.,.
CCOC(=O)c1cn(CC)c2cc(N3CCOCC3)c(F)cc2c1=O,58*,0.54*,6,53*,7,70*,-1,15
